# Assay results reported in PubChem BioAssay AID1159580 (chemical genetic matrix, 2015).
# The whole screen tested about 5,500 compounds, of which about 2,000 (36%) were called active. Inconclusive results (about 18%) are left out. The list shows a part of the results. A number with no mark means an inactive call. Rule as the data show it: active = normalized growth mostly below about 0.91 (no sharp cut-off); inconclusive = no clear call, values can overlap the other calls; inactive = mostly above about 0.92.
# Assay: chemical genetic growth profiling, strain panel (AID 1159580);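 also: tested at 20 µM; growth read once vehicle control cultures reached saturation at 30 °C; 1 = growth at the plate median or of vehicle wells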
# Conditions: growth OD
smiles,measurement,setting,value
COc1ccc(-c2cc(=O)c3c(O)cc(O)cc3o2)cc1,normalized growth,"S. cerevisiae deletion strains, locus YJR075W, strain HOC1, stronger effect = lower value",0.976
same,normalized growth,"S. cerevisiae deletion strains, locus YKL009W, strain mrt4, stronger effect = lower value",0.94
same,normalized growth,"S. cerevisiae deletion strains, locus YKL068W, stronger effect = lower value",0.979
same,normalized growth,"S. cerevisiae deletion strains, locus YKL085W, strain MDH1 (second series), stronger effect = lower value",0.98
same,normalized growth,"S. cerevisiae deletion strains, locus YKL085W, strain MDH1, stronger effect = lower value",0.98
same,normalized growth,"S. cerevisiae deletion strains, locus YKL160W, strain elf1, stronger effect = lower value",0.928
same,normalized growth,"S. cerevisiae deletion strains, locus YKL190W, strain CNB1, stronger effect = lower value",0.985
same,normalized growth,"S. cerevisiae deletion strains, locus YKR001C, strain vps1, stronger effect = lower value",0.991
same,normalized growth,"S. cerevisiae deletion strains, locus YKR026C, strain gcn3, stronger effect = lower value",0.994
same,normalized growth,"S. cerevisiae deletion strains, locus YKR091W, strain srl3, stronger effect = lower value",0.997
same,normalized growth,"S. cerevisiae deletion strains, locus YLL001W, strain dnm1, stronger effect = lower value",0.954
same,normalized growth,"S. cerevisiae deletion strains, locus YLL026W, stronger effect = lower value",0.997
same,normalized growth,"S. cerevisiae deletion strains, locus YLL041C, strain sdh2, stronger effect = lower value",0.996
same,normalized growth,"S. cerevisiae deletion strains, locus YLR027C, strain aat2, stronger effect = lower value",0.97
same,normalized growth,"S. cerevisiae deletion strains, locus YLR039C, strain RIC1, stronger effect = lower value",0.975
same,normalized growth,"S. cerevisiae deletion strains, locus YLR058C, strain SHM2, stronger effect = lower value",0.998
same,normalized growth,"S. cerevisiae deletion strains, locus YLR102C, strain apc9, stronger effect = lower value",0.984
same,normalized growth,"S. cerevisiae deletion strains, locus YLR113W, strain HOG1, stronger effect = lower value",0.694 (active)
same,normalized growth,"S. cerevisiae deletion strains, locus YLR221C, strain rsa3, stronger effect = lower value",0.986
same,normalized growth,"S. cerevisiae deletion strains, locus YLR258W, strain gsy2, stronger effect = lower value",0.97
same,normalized growth,"S. cerevisiae deletion strains, locus YLR262C, strain YPT6 (second series), stronger effect = lower value",0.908
same,normalized growth,"S. cerevisiae deletion strains, locus YLR262C, strain YPT6, stronger effect = lower value",0.92
same,normalized growth,"S. cerevisiae deletion strains, locus YLR268W, strain sec22, stronger effect = lower value",0.985
same,normalized growth,"S. cerevisiae deletion strains, locus YLR320W, strain mms22, stronger effect = lower value",0.97
same,normalized growth,"S. cerevisiae deletion strains, locus YLR330W, strain CHS5, stronger effect = lower value",0.989
same,normalized growth,"S. cerevisiae deletion strains, locus YLR342W, strain FKS1 (second series), stronger effect = lower value",1.11
same,normalized growth,"S. cerevisiae deletion strains, locus YLR342W, strain FKS1, stronger effect = lower value",1.01
same,normalized growth,"S. cerevisiae deletion strains, locus YLR357W, strain rsc2, stronger effect = lower value",1.01
same,normalized growth,"S. cerevisiae deletion strains, locus YLR370C, strain arc18, stronger effect = lower value",0.98
same,normalized growth,"S. cerevisiae deletion strains, locus YLR371W, strain rom2, stronger effect = lower value",0.99
same,normalized growth,"S. cerevisiae deletion strains, locus YLR384C, strain iki3, stronger effect = lower value",1.02
same,normalized growth,"S. cerevisiae deletion strains, locus YLR418C, strain cdc73, stronger effect = lower value",0.957
same,normalized growth,"S. cerevisiae deletion strains, locus YML016C, strain PPZ1, stronger effect = lower value",1.02
same,normalized growth,"S. cerevisiae deletion strains, locus YML032C, strain rad52, stronger effect = lower value",1
same,normalized growth,"S. cerevisiae deletion strains, locus YML120C, strain ndi1, stronger effect = lower value",0.952
same,normalized growth,"S. cerevisiae deletion strains, locus YML124C, strain tub3, stronger effect = lower value",0.99
same,normalized growth,"S. cerevisiae deletion strains, locus YMR058W, strain fet3, stronger effect = lower value",0.983
same,normalized growth,"S. cerevisiae deletion strains, locus YMR078C, strain ctf18, stronger effect = lower value",0.981
same,normalized growth,"S. cerevisiae deletion strains, locus YMR125W, strain sto1, stronger effect = lower value",0.979
same,normalized growth,"S. cerevisiae deletion strains, locus YMR129W, stronger effect = lower value",0.991
same,normalized growth,"S. cerevisiae deletion strains, locus YMR205C, strain PFK2, stronger effect = lower value",0.968
same,normalized growth,"S. cerevisiae deletion strains, locus YMR223W, strain ubp8, stronger effect = lower value",0.982
same,normalized growth,"S. cerevisiae deletion strains, locus YMR231W, strain pep5, stronger effect = lower value",1.01
same,normalized growth,"S. cerevisiae deletion strains, locus YMR263W, strain SAP30, stronger effect = lower value",0.975
same,normalized growth,"S. cerevisiae deletion strains, locus YMR307W, strain GAS1, stronger effect = lower value",1.21
same,normalized growth,"S. cerevisiae deletion strains, locus YNL067W, strain RPL9B, stronger effect = lower value",0.946
same,normalized growth,"S. cerevisiae deletion strains, locus YNL071W, strain lat1, stronger effect = lower value",0.952
same,normalized growth,"S. cerevisiae deletion strains, locus YNL183C, strain NPR1, stronger effect = lower value",0.784 (active)
same,normalized growth,"S. cerevisiae deletion strains, locus YNL209W, strain ssb2, stronger effect = lower value",0.967
same,normalized growth,"S. cerevisiae deletion strains, locus YNL233W, strain BNI4, stronger effect = lower value",0.984
same,normalized growth,"S. cerevisiae deletion strains, locus YNL248C, strain rpa49, stronger effect = lower value",1.03
same,normalized growth,"S. cerevisiae deletion strains, locus YNL250W, strain rad50, stronger effect = lower value",0.966
same,normalized growth,"S. cerevisiae deletion strains, locus YNL271C, strain bni1, stronger effect = lower value",0.98
same,normalized growth,"S. cerevisiae deletion strains, locus YNL298W, strain CLA4, stronger effect = lower value",0.994
same,normalized growth,"S. cerevisiae deletion strains, locus YNL307C, strain MCK1, stronger effect = lower value",0.978
same,normalized growth,"S. cerevisiae deletion strains, locus YNL322C, strain KRE1 (second series), stronger effect = lower value",0.984
same,normalized growth,"S. cerevisiae deletion strains, locus YNR049C, strain mso1, stronger effect = lower value",0.994
same,normalized growth,"S. cerevisiae deletion strains, locus YNR052C, strain pop2, stronger effect = lower value",0.973
same,normalized growth,"S. cerevisiae deletion strains, locus YOL012C, strain htz1",0.966
same,normalized growth,"S. cerevisiae deletion strains, locus YOL147C, strain pex11, stronger effect = lower value",0.99
same,normalized growth,"S. cerevisiae deletion strains, locus YOR001W, strain rrp6, stronger effect = lower value",1
same,normalized growth,"S. cerevisiae deletion strains, locus YOR061W, strain CKA2, stronger effect = lower value",0.991
same,normalized growth,"S. cerevisiae deletion strains, locus YOR069W, strain VPS5, stronger effect = lower value",1
same,normalized growth,"S. cerevisiae deletion strains, locus YOR070C, strain gyp1, stronger effect = lower value",0.968
same,normalized growth,"S. cerevisiae deletion strains, locus YOR080W, strain dia2, stronger effect = lower value",1
same,normalized growth,"S. cerevisiae deletion strains, locus YOR083W, strain WHI5, stronger effect = lower value",0.917
same,normalized growth,"S. cerevisiae deletion strains, locus YOR106W, strain vam3, stronger effect = lower value",0.93
same,normalized growth,"S. cerevisiae deletion strains, locus YOR136W, strain idh2, stronger effect = lower value",0.984
same,normalized growth,"S. cerevisiae deletion strains, locus YOR144C, strain elg1, stronger effect = lower value",1
same,normalized growth,"S. cerevisiae deletion strains, locus YOR184W, strain ser1, stronger effect = lower value",0.978
same,normalized growth,"S. cerevisiae deletion strains, locus YOR231W, strain MKK1, stronger effect = lower value",0.869
same,normalized growth,"S. cerevisiae deletion strains, locus YOR265W, strain rbl2, stronger effect = lower value",0.984
same,normalized growth,"S. cerevisiae deletion strains, locus YOR270C, strain vph1, stronger effect = lower value",0.95
same,normalized growth,"S. cerevisiae deletion strains, locus YOR290C, strain snf2, stronger effect = lower value",0.868
same,normalized growth,"S. cerevisiae deletion strains, locus YOR316C, strain cot1, stronger effect = lower value",0.987
same,normalized growth,"S. cerevisiae deletion strains, locus YPL051W, strain arl3, stronger effect = lower value",0.963
same,normalized growth,"S. cerevisiae deletion strains, locus YPL055C, strain LGE1, stronger effect = lower value",0.982
same,normalized growth,"S. cerevisiae deletion strains, locus YPL078C, strain atp4, stronger effect = lower value",0.92
same,normalized growth,"S. cerevisiae deletion strains, locus YPL106C, strain sse1, stronger effect = lower value",0.946
same,normalized growth,"S. cerevisiae deletion strains, locus YPL240C, strain hsp82, stronger effect = lower value",0.994
same,normalized growth,"S. cerevisiae deletion strains, locus YPL241C, strain CIN2, stronger effect = lower value",0.999
same,normalized growth,"S. cerevisiae deletion strains, locus YPL256C, strain CLN2, stronger effect = lower value",0.756 (active)
same,normalized growth,"S. cerevisiae deletion strains, locus YPR119W, strain clb2, stronger effect = lower value",0.983
same,normalized growth,"S. cerevisiae deletion strains, locus YPR141C, strain kar3, stronger effect = lower value",0.985
same,normalized growth,"S. cerevisiae deletion strains, locus YPR163C, strain tif3, stronger effect = lower value",0.991
same,normalized growth,"S. cerevisiae deletion strains, locus YPR167C, strain met16, stronger effect = lower value",0.985
same,normalized growth,"S. cerevisiae deletion strains, strain wtn01, stronger effect = lower value",1
same,normalized growth,"S. cerevisiae strains, strain wild type, stronger effect = lower value",0.991
